# Hit rate of the full screen: of about 53,000 sequences, about 3,700 (7%) were called active. Shown is part of a subset that was picked to be rich in actives. Unmarked numbers belong to inactive results.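 How the source made its calls: active means gene knockdowns whose robust z-score for IL-1 alpha signal is at least 2 or at most -2, so actives lie on both sides; inactive means the rest.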
# Experiment: Components of the Cytosolic LPS Sensing Pathway: Gene Identification via Genome-wide siRNA Screen
# Conditions: RAW264.7 macrophages, IL-1a HTRF, actives lie on both sides, screened at 100 nM (by protocol), cells primed 5 h with Pam3CSK4 first
# Description: Non-canonical inflammasome activation by cytosolic LPS is a critical component of the host response to Gram-negative bacterial infection, however we lack a comprehensive understanding of the cellular processes that control this pathway. Here we describe a genome-wide siRNA screen to identify genes regulating the mouse macrophage IL-1 alpha response to cytosolic LPS.
# RAW264.7 cells were maintained in complete DMEM media, comprising DMEM with 4.5 g/L glucose, 10% FBS (Gemini Bio-Products, West Sacramento, CA), 2 mM Glutamine (Lonza) and 20 mM HEPES (Lonza), hereafter complete DMEM.
# The RNAi screen was conducted in 384-well format using the Ambion Silencer Mouse Genome siRNA Library (#4391425), which consists of three unique, nonoverlapping, nonpooled siRNAs for each of 17,000 gene targets. siRNA reagents ([…]) were stamped into 384-well white flat-bottom microplates (Corning, 3570) using a Velocity11 VPrep liquid handling system (Agilent) integrated into a BioCel robotic platform (Agilent) in columns 1-22, leaving columns 23-24 empty for negative (Ambion, Negative control #1) and positive (mouse Casp4) controls, respectively. The median value of each plate's negative control column was used to normalize sample wells, and the positive control was used to assess transfection efficiency and assay performance.
# Lipofectamine RNAiMAX Transfection Reagent ([…]; Invitrogen) was added in […] serum-free, antibiotic-free media to plate wells using a Thermo Scientific Matrix WellMate and Microplate Stacker. Plates were incubated for 45 min at room temperature to allow for the sufficient formation of siRNA-lipid complexes. Cells were seeded at a density of 1x10^4 cells per well in 20 microL media containing 20% (vol/vol) FBS without antibiotics. The final concentration of siRNA in each well was 100 nM. Cells were cultured for 48h at 37 degrees C in 5% CO2 before addition of […] of TLR ligand Pam3CSK4 for 5 hours. The medium was then removed, replaced with […] growth media and cell were transfected with […] of LipidA and TransIT-TKO (Mirus) for 24 hour. At the end of the LipidA treatment, […] of supernatant was transferred to a 384 Greiner Bio-one non-binding low volume plate and […] of IL-1a HTRF reagent (Cisbio, 62MIL1APEH) was added and incubated at room temperature overnight. The plates were read on an EnVision plate reader (PerkinElmer). Cell viability was measured by adding 20ul Cell Titer Glo to the original plate and running a luminescence read on the EnVision. The quantified IL-1a signal for each siRNA gene-targeted well was divided by the median of the negative control wells and multiplied by 100 to achieve a negative control normalized value for each well/siRNA. This normalized value was then used to generate a robust z-score by first taking the log of each value and then by subtracting the median and dividing by the […].
row,Sequence,z-score
1,GGACAAUUGCCUUUUGACATT against Thbs3,0.146
2,GGAAAUAUCCAAGAAUCCCTT against Bbs4,-0.0724
3,GGCAUCUUUGGAGACUGGUTT against Sycn,0.598
4,GGAAGUGGAAAAAGUUUAGTT against Brip1,0.442
5,GCUUAGACAACGACAUUUCTT against Mcoln3,2.04 (active)
6,GGAGGCAGAUGCUGGAAUCTT against Defb3,4.19 (active)
7,GCUUUGUUUGAAAAUGCGATT against Nrde2,-0.66
8,GGUAGCACUUACGUGAAAUTT against Mbd2,-0.655
9,GAUACCAAGCUAAAAGAUCTT against Ear10,0.0579
10,GGUGAAGAAGGAGACAAAGTT against Tmem43,0.347
11,CCUUGUGAUGUUUAAAGACTT against Abcg1,0.293
12,AACGUAAUUAGCGUGAAUUTT against Cyp2j11,0.337
13,CCGAAAAUGAGAUAAAGUCTT against Polr2k,-1.88
14,GGUUGUUUGACCAACAGCUTT against Inpp5d,-1.51
15,GGUUUUAGUAAACUUCCCATT against Fam76b,-0.692
16,CGAUGUUACUAUAGGAUCUTT against A730036I17Rik,0.33
17,GGGACAGAUACUAAACUCUTT against Wfdc2,3.49 (active)
18,CGACUCUUACCAACCUUUUTT against Lhx2,0.477
19,GGCUUUGAAACAUAAGAACTT against Zfp472,-0.553
20,GGUCUUUCCCAGGAUUCCATT against Rab19,-0.837
21,GGAAUCUGUCAUGUGAAUATT against Slc1a5,-0.0766
22,ACUAUGGUUGGUUCAAACGTT against Acat2,-1.23

row,Sequence,z-score
1,GCUGGAGUUUCAGUCAAGGTT against Ctso,-0.355
2,GGAGAAGGUAGUUCUGAAATT against Slc7a11,-0.349
3,GGACAGUUCUAAAAUUCCCTT against Olfr780,-1.73
4,GGUCUGGUGGAGUUGAGAATT against Ccdc80,-0.617
5,GGACUGUGGAUAACCUGCUTT against Hspb2,-2.55 (active)
6,GGAUCUGAAGACAUGGAGATT against H2-M1,0.659
7,GCGACUUUAGCUAAACAUGTT against Kcns2,1.79
8,GGUACUGGCAUGGUGACAATT against Mmp11,-2.52 (active)
9,GGAUGAUGAAUUCACACACTT against Calr,3.18 (active)
10,GCUAUCACUUUUCAUUAGATT against G0s2,-0.902
11,GCUUCAGGUCAGUCUCUUCTT against Olfr1042,0.969
12,CCUGCUAUGUAAUAUAGAUTT against Eef2k,0.0542
13,GCAUACAAUCAUGUAAGAGTT against Adprh,0.0994
14,CCAACAUCUCUGUAUACUGTT against Olfr8,0.178
15,GGAAACUUAAGCAAAUUCUTT against Gprc6a,3.11 (active)
16,GCCACACUUAAGUCAGACCTT against Tprn,0.597
17,GGCAAAGAAUGCACUUUCUTT against Elapor2,-0.536
18,CCAUUCAUACCAUACCUGUTT against Tmem50a,-0.521
19,GCCACUAUCUGGAUAAGGATT against Ftl1,-3.54 (active)
20,GCCUUCCAGUCAGUGAAAUTT against Foxn1,-0.174
21,GGAGGCAAAAAUGAUGCUATT against Slpi,1.97
22,GGUAGUUGUGCCAGAAAAATT against Garre1,0.0675

row,Sequence,z-score
1,GGAAAUUGCUCAAAAAAGGTT against Asb3,0.725
2,CGGCAAGAUGUCUACUAACTT against Wdtc1,0.655
3,GGGUGCCUACUUGAUCCUUTT against Hgh1,1.63
4,GAUGAUCUUUUGGAUGAACTT against Spem2,-0.51
5,GGUGUUGGCUCACAACCAATT against Fam234b,-1.67
6,GCAAAACCAAGUGAAUGUGTT against Plac1,-0.774
7,GGUGACAGUUGUUCACAAATT against 4933405O20Rik,-1.4
8,GGAAGACAUACUGUUGAAATT against Mettl23,-0.147
9,GGAAAACACACUUUUCUUUTT against Thap2,-0.119
10,GAUGGACAAACGGAAGUGCTT against Iapp,0.322
11,GCCAAUGAGAGUAGGAAAGTT against Elovl3,1.43
12,GCAUGACAGUCAACACAAGTT against Slc35f6,2.04 (active)
13,GCAAUGUUCUCCGUAAACATT against Acss2,1.15
14,CCCUCAUGUUUAGCGAGCATT against Kcnj3,0.644
15,GGUACACUAUGAGGUCUGCTT against Traf2,2.07 (active)
16,GGUGAAAGACCACAAAUUCTT against Prkca,-0.824
17,GGAGACACAAAAGAAGAUATT against Sec14l4,-0.359
18,GGACCAAGUAUCAUGAUGUTT against Zfp369,0.222
19,GGGAAUGUCUGAAAGUCCCTT against Klhdc10,0.66
20,GGAGCAUCCCGACUACAAGTT against Sox21,3.54 (active)
21,GGGUUUUCAAAGACAAGAUTT against Frmd6,1.47
22,GCUAGAGUAUGAGAACUUCTT against Cdc14b,0.233

row,Sequence,z-score
1,GGUUUUGACAUCACAUUCUTT against Mtfr2,1.34
2,GGUCAACCUCAAAGUCUUUTT against Il17a,0.581
3,GGACAUUAGGAAAUUAGAUTT against Ppp3cc,-0.404
4,GGUCAAAGAUGGAGUAAAUTT against Tmem87a,-2.31 (active)
5,AGAGAGAUAUUGUUCAUCATT against Psg22,0.11
6,GGCAGAUCUUCUUUGGAAATT against Ugt2b38,0.757
7,GGAGACCUGGCAAAUGUAATT against Dctn5,0.884
8,CCGACAGCUCUAAAGGAACTT against Celf6,0.838
9,CGCCUCAUCAUCUCGAUUCTT against Cnga3,-1.63
10,GGAGUUUUGUGAACUAUGATT against Slc36a3,-2.73 (active)
11,GGAAUGCUUAAAGCUUUAATT against Clasp2,0.353
12,GGAAAGACAAAAUCUAUGATT against Peg3,-0.777
13,GCAAAUAUUGGCCACUCUCTT against Prpf19,-0.523
14,GCCCUGGCAUGCUAACAAATT against Prpf3,-0.749
15,GGUACAAACACGAUCAAGGTT against Aox4,0.654
16,GCAGUCAUGGGUUCUUAAGTT against Gng3,0.109
17,GCGGCUUUGGCAAUUCUCUTT against Olfr1361,-1.13
18,GCACUCAGCUAGGUGAAGATT against Hnrnpul1,-0.186
19,GACUCAUUCUGCAAUGAAGTT against Ifna5,0.105
20,GGGUGUUUUUAAGUGUCCCTT against Zfp574,0.475
21,GGAGAUGUAACCAUAGGCCTT against Dctn6,2.07 (active)
22,GGAUGCCUUGAAGAAAUUATT against Olfr1044,1.34

row,Sequence,z-score
1,GCAAAAGUAUUUUGUGUCCTT against Aamp,0.241
2,AUGCCUAUACAAUUCUGUGTT against Olfr1167,0.0339
3,GGCAAAGAUCUUAUGGAGATT against Csf3r,0.0079
4,GCCAGCUACUCUCUUGAGATT against Olfr419,-1.03
5,CGACAAGGGUUUUUAUUCUTT against Smcr8,-0.414
6,GGAAGAAGCCACCAUGUACTT against Pbx4,-1.75
7,GGUAGCAGUUGCUUUAAUATT against Siah2,2.65 (active)
8,GCUGUUUUGAGGAGCCUUCTT against Zfp410,-0.962
9,GCGCUUCCAAUAACAAAAATT against 1700123L14Rik,-2.19 (active)
10,GGUUUGAAUCAAAUUGUACTT against Hyou1,-1.12
11,GAAAAACUGCUGUUUUGGATT against Ly6g6d,1.87
12,GGAGUUCAAUCCAACAAAATT against Atxn2l,-1.4
13,GCACAAAUCUGGUAAGUCATT against Gtf2h1,0.474
14,GGAGAUCUCAGAGAGUGAGTT against Atn1,-2.52 (active)
15,GGCACACACUGAUUUUUUUTT against Cops2,0.0987
16,GGUUCAGAUGUCUGAUAAATT against Mrm3,1.43
17,GGAAAGAGGAAAUCUUUAGTT against Furin,2.04 (active)
18,GGUAAUACCACCUCACCUUTT against Fam214b,-0.0713
19,CCGUAUUUGUGCUGUGUCUTT against Olfr275,-1.53
